Measurements as given in PubChem BioAssay.

These compounds were tested on XIP peptide (Xip251-270) (assay: small-molecule binders of XIP peptide, primary screen, biochemical, small-molecule microarray, fluorescence 635/667 nm, 0.5 µg/mL protein (AID 1183)). Details: small-molecule microarray binding, fluorescence 635 nm; higher = more signal.
`N#Cc1ccc(NN2C(C(O)c3cc(C(F)(F)F)cc(C(F)(F)F)c3)C=CC3C(=O)N(c4ccccc4)C(=O)C32)cc1` (stereo unspecified) was tested, and the composite z-score was 0.479. With `COCCOC(=O)N1C(=O)[C@@]2(c3cc(C#CCNC(N)=O)ccc31)[C@H](c1ccccc1OCCO)N1[C@H](c3ccccc3)[C@H](c3ccccc3)OC(=O)[C@H]1[C@@H]2C(=O)N1CCN(c2ncccn2)CC1` the composite z-score was 0.787. Compound `CC(C)[Si]1(C(C)C)O[C@@H](c2ccccc2)c2cc(C3CC3)nc(-c3ccccc3)c21` has a composite z-score of 0.555. `COc1ccc([Si](C)(C)[C@@H]2[C@@H](CC(=O)N3CCC[C@H]3CO)O[C@]3(C(=O)N(Cc4cccc(N5CCC5=O)c4)c4ccccc43)[C@H]2C)cc1` showed a composite z-score of 0.824. For `CN(C)c1ccc(C(O)C2C=CC3C(=O)N(c4ccccc4)C(=O)C3N2Nc2ccccc2F)cc1` (stereo unspecified), the composite z-score was 0.265. `CCCCCN1CC=CC23O[C@@H]4C=CCOC(=O)[C@@H]4[C@H]2C(=O)N(CCCCCCO)[C@@H]3C1=O` (stereo partly specified) gave a composite z-score of -0.325. `CC(C)(C)OC(=O)CC[C@]1(C(N)=O)COC(c2ccc(OCCCO)cc2)=N1` gave a composite z-score of 0.223. In the case of `CC(C)(C)OC(=O)CC[C@]1(C(=O)NCc2ccccc2)N=C(c2ccc(OCCCO)cc2)O[C@H]1c1ccccc1`, the composite z-score is reported as 0.846. For `COc1ccc(CCNC(=O)[C@@H]2c3ccccc3C(=O)N(c3ccc(C)cn3)[C@H]2c2ccc(CO)cc2)cc1`, the composite z-score was 0.843. In the case of `CC1CC/C=C\[C@H]2OC34C=CCN(Cn5nnc6ccccc65)C(=O)[C@H]3N(CCO)C(=O)[C@@H]4C2C(=O)O1` (stereo partly specified), the composite z-score is reported as 0.855. `C[N+](C)(C)CCCCCCNC(=O)[C@@H]1C[C@@H]2C(=O)N3CCC[C@H]3C(=O)N2[C@@H]1c1cccc(OCCO)c1` showed a composite z-score of 0.697.
